# In paper PMC4552634, “A New Set of Chemical Starting Points with Plasmodium falciparum Transmission-Blocking Potential for Antimalarial Drug Discovery” (PLoS ONE, 2015):
# Where two headings read alike, the source gives them in different places. The whole screen tested about 13,000 compounds, of which about 3,200 (25%) showed an effect of 50% or more. The list shows a part of the results.
# Tested on: P. falciparum stage V gametocytes
# Design: BacTiter-Glo ATP luminescence viability of purified stage V gametocytes in 384-well plates, per cent inhibition versus DMSO
# Details: 48 h, 5 µM, inhibitor
smiles,measurement,setting,value
c1ccc(CN2CCCN(c3ccc4c(c3)CCN(Cc3ccc(-c5ncc[nH]5)cc3)CC4)CC2)cc1 [TCMDC-136549],% Inhibition,,6.085%
COc1ccc(-c2csc3ncnc(Cl)c23)cc1OC [TCMDC-125316],% Inhibition,,38.88%
CC(C)(C)NS(=O)(=O)c1cc(C(=O)N2CCC(CCN3CCC(O)(c4cccc(C(F)(F)F)c4)CC3)(c3cccc(F)c3)CC2)c(Cl)cc1F [TCMDC-135886],% Inhibition,,93.87%
CCCCCN1CCCC(NS(=O)(=O)c2ccc(C(=O)Nc3ccc(C(F)(F)F)cc3)cc2)C1 (centres unmarked) [TCMDC-133677],% Inhibition,,16.66%
COc1ccc(CNC(=O)NC2CCN(c3ccnc(Nc4ccc(F)cc4)n3)C2)cc1 (centres unmarked) [TCMDC-133592],% Inhibition,,-44.87%
O=C(COc1cnc2ccccc2n1)Nc1ccccc1Sc1ccc(Cl)cc1 [TCMDC-124892],% Inhibition,,99.33%
O=C(NC1CCC(CN2CCC(c3c[nH]c4ccccc34)CC2)CC1)c1cc2ccccc2s1 (centres unmarked) [TCMDC-139722],% Inhibition,% Inhibition,56.81%
CCCCn1c(Sc2ccc(C#N)c([N+](=O)[O-])c2)nnc1-c1ccc(OC)cc1 [TCMDC-135583],% Inhibition,,19.44%
COc1cc2nc(N3CCN(c4nc(N)c5cc(OC)c(OC)cc5n4)CC3)nc(N)c2cc1OC [TCMDC-123865],% Inhibition,,116.7%
CCOC(=O)N1CCC(NC(=O)c2ccc(C(C)(C)C)cc2OC)CC1 [TCMDC-139314],% Inhibition,,15.99%
O=C(c1cc2nc3c(c(C(F)(F)F)n2n1)CCc1ccccc1-3)N1CCN2CCCC2C1 (stereo not drawn) [TCMDC-123850],% Inhibition,,0.1952%
CCN(CC)CCN(Cc1ccc(-c2ccc(C(F)(F)F)cc2)cc1)C(=O)Cn1c(CCc2ccc(F)c(C#N)c2)nc(=O)c2ccccc21 [TCMDC-140957],% Inhibition,,85.6%
CC(C)(C)OC(=O)N[C@@H](CS(=O)(=O)CCN=C(N)COCc1ccccc1)C(=O)OC(C)(C)C [TCMDC-138107],% Inhibition,,24.21%
CCCCCCCc1c(C)[nH]c2cccc(OC)c2c1=O [TCMDC-138014],% Inhibition,,32.1%
Cc1[nH]n(-c2cccc(Cl)c2)c(=O)c1-c1ccc(Cl)cc1 [TCMDC-123495],% Inhibition,,-44.23%
CN(C)c1nc(NCc2ccccc2)nc(N/N=C/c2cc([N+](=O)[O-])ccc2O)n1 [TCMDC-124126],% Inhibition,,65.13%
COc1ccc2nc3cc(Cl)ccc3c(Nc3ccc(Sc4ccc(Nc5c6ccc(Cl)cc6nc6ccc(OC)cc56)cc4)cc3)c2c1.Cl [TCMDC-137673],% Inhibition,,-84.83%
Cc1ccc(C)c(C2CCN(CCCCNC(=O)c3ccc(NC(=O)c4ccc(Cl)cc4)cc3)CC2)c1 [TCMDC-138330],% Inhibition,,-7.9%
CCN(CCCN1CCCCC1)c1cc(C)nc(Nc2ccc(Cl)c(C(F)(F)F)c2)n1 [TCMDC-132439],% Inhibition,,56.88%
CCOc1cc(/C=N/Nc2nc3ccccc3[nH]2)ccc1OCc1ccc([N+](=O)[O-])cc1 [TCMDC-124191],% Inhibition,,-53.42%
COc1cccc(Nc2nnc(SCC(=O)NNC(=O)c3ccccn3)s2)c1 [TCMDC-124565],% Inhibition,,57.52%
CC(Cl)=CCc1c(C)[nH]c2c(ccc3ccccc32)c1=O [TCMDC-124085],% Inhibition,,30.93%
CCCc1cc(NCc2ccncc2)nc(Nc2ccc(F)cc2)n1 [TCMDC-134012],% Inhibition,,34.89%
O=C(NC1CCN(Cc2ccc3c(c2)OCCO3)CC1)c1ccc(-c2cccc(Cl)c2)s1 [TCMDC-134338],% Inhibition,,2.147%
Cc1cc(Nc2ccc(O)cc2)nc2cccc(O)c12 [TCMDC-124414],% Inhibition,,-26.97%
COc1ccc(-c2cc(-c3ccc(S(C)(=O)=O)cc3)cnc2N)cn1 [TCMDC-133351],% Inhibition,,104.2%
Clc1ccc(CNc2ccnc(NCc3cccnc3N3CCCC3)n2)c(Cl)c1 [TCMDC-135112],% Inhibition,,11.98%
CC(C)C1c2ccc(O)cc2CC2C(=O)N(C3CCCCC3)C(=O)N21 (centres unmarked) [TCMDC-138120],% Inhibition,,28.46%
O=C(Nc1ccc(F)cc1)NC1CCN(c2ccnc3cc(Cl)ccc23)CC1 [TCMDC-133570],% Inhibition,,-24.37%
O=C(Nc1ccc([N+](=O)[O-])cc1Cl)c1cc2ccccc2cc1O [TCMDC-123517],% Inhibition,,12.28%
CCNC[C@@H](O)[C@H](Cc1ccccc1)NC(=O)c1cc2c3c(c1)c(CC)cn3CCS(=O)(=O)N2C [TCMDC-135800],% Inhibition,,27.6%
Cc1cc(C(F)(F)F)n2nc(C(=O)N(Cc3cncn3Cc3cccc(F)c3)CC3CC3)cc2n1 [TCMDC-132460],% Inhibition,,0.2406%
COc1ccc(NC(=O)Nc2cccc(-c3ccc(-c4nc5ccc(C(F)(F)F)cc5[nH]4)cc3)c2)cc1 [TCMDC-133244],% Inhibition,,-27.48%
COc1ccc2c(c1)OC(C)(C)CC2=NOS(=O)(=O)c1ccc(C)cc1 [TCMDC-131772],% Inhibition,,-0.3703%
CC(C)(C)NC(=O)c1ccc(Oc2ccc(OC(F)(F)F)cc2)c(NC(=O)C(C)(C)C)c1 [TCMDC-137270],% Inhibition,,-22.87%
Cc1cc(Nc2ccccc2)nc(Nc2ccccc2)n1 [TCMDC-124214],% Inhibition,,11.37%
COc1ccc(NC(=O)Nc2ccc(C)c(-c3ccc(C(=O)NCCN4CCCC4)cc3)c2)cc1 [TCMDC-134196],% Inhibition,,-27.29%
COc1ccc2ncc(Cl)c(CCN3CCC(NCc4ccc5c(n4)NC(=O)CO5)CC3)c2c1 [TCMDC-141808],% Inhibition,,-9.673%
COc1ccc(CNC2CCCC2)cc1-c1ccc(S(=O)(=O)NCCN2CCCC2)s1 [TCMDC-132299],% Inhibition,,107.1%
Clc1cc(Nc2ncnc3sc(C#C[C@H]4CCCN4)cc23)ccc1OCc1cccnc1Cl [TCMDC-134849],% Inhibition,,8.343%
Cc1cc(C(=O)OCC(=O)Nc2c(C)n(C)n(-c3ccccc3)c2=O)c(C)n1-c1ccc(F)cc1 [TCMDC-123794],% Inhibition,,-8.44%
Cc1ccc(NC(=O)c2ccc(CN3CCCN(Cc4cccc(Cl)c4)CC3)cc2)cc1C [TCMDC-136426],% Inhibition,,-8.077%
Cc1cccc2nc(-c3ccc(-c4ccc(NC(=O)c5cncn5C)cc4)s3)[nH]c12 [TCMDC-137067],% Inhibition,,9.475%
CCNc1cc(C(=O)N[C@@H](Cc2ccccc2)[C@H](O)CNC(CC)c2cccc(Cl)c2)cc(N2CCCC2=O)c1 (stereo partly drawn) [TCMDC-135264],% Inhibition,,64.68%
CC1CN(S(=O)(=O)c2ccc(NC(=O)c3cc(-c4ccccc4O)n[nH]3)cc2)CC(C)O1 (centres unmarked) [TCMDC-125195],% Inhibition,,7.357%
OC(CNCCCCCCNCC(O)c1ccc(Cl)c(Cl)c1)c1ccc(Cl)c(Cl)c1 (stereo not drawn) [TCMDC-141987],% Inhibition,,99.2%
CC(C)[C@H](NC(=O)c1ccc(O)c(-c2ccc(Cl)c(Cl)c2)c1)C(=O)NC1CCCCCC1 [TCMDC-140844],% Inhibition,,10.04%
CCCC(C)N(Cc1ccc(C(C)(C)C)cc1)C(=O)c1cccc(C#N)c1 (centres unmarked) [TCMDC-139784],% Inhibition,,-24.96%
CCC(CO)NCC(O)Cn1c2ccc(Br)cc2c2cc(Br)ccc21 (centres unmarked) [TCMDC-125710],% Inhibition,,27.72%
CN1CCN(c2cc3c(cc2Cl)CCN3C(=O)Cc2ccc(Cl)c(NC(=O)Nc3cccc([N+](=O)[O-])c3)c2)CC1 [TCMDC-139473],% Inhibition,,-0.749%
O=C(/C=C/c1ccc(Cl)c(Cl)c1)NCCCCCN1CCN(C(=O)Nc2ccc(OC(F)F)cc2)CC1 [TCMDC-135733],% Inhibition,,4.05%
O=C(NCCN1CCC(NC(=O)c2ccc(-c3ccccn3)s2)CC1)c1cccc(C(F)(F)F)c1 [TCMDC-141952],% Inhibition,,4.93%
COc1ccccc1-n1ccnc1SCC(=O)Nc1cc(C(F)(F)F)ccc1Cl [TCMDC-123823],% Inhibition,,-21.34%
O=c1cc(NCCCNCc2ccc3c(c2)OC(F)(F)O3)[nH]c2ccccc12 [TCMDC-139426],% Inhibition,,-44.23%
CC1(C)[C@H]2CC[C@@H](CNc3nc(NCC(=O)Nc4ccc5ccccc5c4)nc(N4CCC(N5CCCC5)CC4)n3)[C@@H]1C2 [TCMDC-139977],% Inhibition,,10.19%
O=C(Nc1ccc(N2CCCN(Cc3cccc(F)c3)CC2)cc1)c1ccc(F)cc1 [TCMDC-135020],% Inhibition,,-31.48%
CC(C)(C)CCN1CCC(CNC(=O)c2cc(-c3cccc(Cl)c3)cs2)C1 (stereo not drawn) [TCMDC-134426],% Inhibition,,39.67%
COc1cc(-c2nc(-c3ccccc3)c(-c3ccccc3)[nH]2)ccc1OCCN(C)C [TCMDC-137716],% Inhibition,,-85.41%
OC1(C(F)(F)F)CC(c2ccccc2)=NN1c1nncc(-c2ccccc2)n1 (stereo not drawn) [TCMDC-123864],% Inhibition,,70.72%
COc1ccc(-c2ccc(NC(=O)c3cccc(F)c3)cc2)cc1CN1CCCN(C)CC1 [TCMDC-132528],% Inhibition,,79.48%
O=C(/C=C/c1ccc(C(F)(F)F)cc1)N1CCc2cc3nccc(N4CCN5CCC[C@H]5C4)c3cc21 [TCMDC-140045],% Inhibition,,20.84%
CCCCCCCCn1c2c(c(=N)c3c1CCC3)CCCC2 [TCMDC-125653],% Inhibition,,74.53%
Cc1ccc(O)c(C(=O)c2cc(C(=O)Nc3ccccc3C)c(=O)n(-c3ccccc3C)c2)c1 [TCMDC-123627],% Inhibition,,58.98%
c1ccc(CN2CCN(c3cc(-c4cncc(-c5ccccc5)c4)nc(-c4ccccc4)n3)CC2)cc1 [TCMDC-125589],% Inhibition,,-13.47%
O=C(C1CCCC1)N1CCOC(CCN2CCC(c3ccccc3)CC2)(c2ccc(Cl)c(Cl)c2)C1 (stereo not drawn) [TCMDC-135327],% Inhibition,,-12.01%
O=C(C=CC(=O)N1CCCCC1)NCc1ccccc1 [TCMDC-131645],% Inhibition,,19.39%
O=[N+]([O-])c1ccc(C=NNc2nc(Nc3ccccc3)nc(Nc3ccccc3)n2)o1 [TCMDC-125802],% Inhibition,,108.2%
O=C(NCCCCN1CCC(c2ccc(-c3ccco3)cc2)CC1)c1ccc(NC(=O)c2ccc(Cl)cc2)cc1 [TCMDC-138321],% Inhibition,,113.6%
Cc1cc(N[C@@H](Cc2ccccc2)C(=O)NCc2cccc(F)c2)nc(NCCCOC(C)C)n1 [TCMDC-134822],% Inhibition,,52.41%
O=C(NC1CCC(CN2CCC(c3c[nH]c4ccccc34)CC2)CC1)c1cc2ccccc2s1 (centres unmarked) [TCMDC-139710],% Inhibition,% Inhibition,-31.58%
Cc1cc(NN=Cc2ccccc2F)c2cccc(C)c2n1 [TCMDC-142068],% Inhibition,,-42.7%
